In the supplement of paper PMC6555819:

Experiments:
Assay in all cases: PBM binding z-score (relative to random genomic background probes); higher = stronger binding; sequences stand for … in GC…GCGATTGACAGCGTAGAATGAAGG
[1] = test system: PPARg:RXRa DBDmut IVT, anti-RXR (DBD mutation: RXRa K156A/R161A, NR concentration 270 nM, RXRa partner concentration 90 nM)
Summary of the method: (§1)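 Random background probes are the reference for binding z-scores. These scores derive from regression-normalized fluorescence on custom Agilent 4×180K protein-binding microarrays incubated 1 h with ligand-free nuclear receptor dimers. Binding was detected with antibodies against each partner (one per run).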

[2] = test system: PPARg:RXRa IVT, anti-PPARg (NR concentration 270 nM, RXRa partner concentration 90 nM)
Summary of the method: as §1

[3] = test system: PPARg DBDmut:RXRa IVT, anti-PPARg (DBD mutation: PPARg1 K132A/R137A, NR concentration 270 nM, RXRa partner concentration 90 nM)
Summary of the method: as §1

[4] = test system: PPARg DBDmut IVT, anti-PPARg (DBD mutation: PPARg1 K132A/R137A, NR concentration 270 nM)
Summary of the method: as §1

[5] = test system: PPARg homodimer (NR concentration 180 nM)
Summary of the method: as §1

[6] = test system: PXR:RXRa (NR concentration 270 nM, RXRa partner concentration 90 nM)
Summary of the method: as §1

[7] = test system: PXR homodimer (NR concentration 270 nM)
Summary of the method: as §1

[8] = test system: RARa:RXR (NR concentration 270 nM, RXRa partner concentration 90 nM)
Summary of the method: as §1

[9] = test system: RARa homodimer (NR concentration 270 nM)
Summary of the method: as §1

[10] = test system: RARb:RXRa (NR concentration 270 nM, RXRa partner concentration 90 nM)
Summary of the method: as §1

[11] = test system: RARb homodimer (NR concentration 270 nM)
Summary of the method: as §1

[12] = test system: RARg:RXRa (NR concentration 270 nM, RXRa partner concentration 90 nM)
Summary of the method: as §1

[13] = test system: RARg homodimer (NR concentration 270 nM)
Summary of the method: as §1

[14] = test system: RXRa DBDmut IVT, anti-RXR (DBD mutation: RXRa K156A/R161A, NR concentration 90 nM)
Summary of the method: as §1

[15] = test system: RXRa homodimer (NR concentration 180 nM)
Summary of the method: as §1

[16] = test system: THRa:RXRa (NR concentration 90 nM, RXRa partner concentration 90 nM)
Summary of the method: as §1

[17] = test system: THRa homodimer (NR concentration 90 nM)
Summary of the method: as §1

[18] = test system: VDR homodimer (NR concentration 270 nM)
Summary of the method: as §1

[19] = test system: VDR:RXRa (NR concentration 270 nM, RXRa partner concentration 90 nM)
Summary of the method: as §1

Sequence	PBM binding z-score [1]	PBM binding z-score [2]	PBM binding z-score [3]	PBM binding z-score [4]	PBM binding z-score [5]	PBM binding z-score [6]	PBM binding z-score [7]	PBM binding z-score [8]	PBM binding z-score [9]	PBM binding z-score [10]	PBM binding z-score [11]	PBM binding z-score [12]	PBM binding z-score [13]	PBM binding z-score [14]	PBM binding z-score [15]	PBM binding z-score [16]	PBM binding z-score [17]	PBM binding z-score [18]	PBM binding z-score [19]
CGTCCAGGGTCAAGGTCAGTGAAAGAGACTCGAA	1.82	4.14	0.455	0.241	3.01	4.77	0.845	5.13	1.53	5.23	4.96	6.51	6.69	2.77	6.61	4.19	2.79	2.98	
CTACCAAGGCGAACAAGGTCGTTGATTACTATTC	0.161	-0.119	-0.0454	0.0113	0.33	1.25	0.453	1.16	0.111	0.395	0.781	0.29	0.0992	0.854	0.744	2.38	0.72	1.38	2.59
GCTTACGGGACAAAGGTTATAGCATGAATAGAAT	1.28	3.13	0.314	1.06	1.03	1.57	0.222	2.59	0.238	1.81	1.47	2.52	1.27	0.777	2.36	1.55	-0.159	0.681	1.24
ATCTCTAGGTAAAGTGCAGTGAAAGATCGATAGA	2.44	1.95	0.431	0.336	0.363	-0.0343	0.194	0.372	0.333	0.504	0.108	0.474	0.497	0.0332	0.222	0.316	-0.174	-0.0309	0.146
AAAGACAGGTGAGTGAAGGTAACTCAGCTGGACG	0.772	0.948	0.86	-0.373	0.59	-0.0597	0.232	0.219	0.262	0.715	0.159	0.293	0.488	-0.545	0.374	1.86	-0.204	-0.128	-0.172
ATCTCTAGGTAAACGTTCAGTGAATCCCGAGGAT	3.11	2.05	0.531	0.761	0.198	-0.434	-0.237	-0.544	-0.155	0.26	-0.498	0.172	0.369	-0.148	0.0015	0.136	0.162	-0.489	-0.107
CCTGCTAGGTCAATGGTCAGCCAAAGCAGCTCGC	4.18	3.97	-0.884	-0.321	1.16	0.76	-0.543	1.52	-0.219	3.77	3.05	3.38	4.35	1.48	2.23	2.06	0.619	-0.16	0.672
GTACCAACGTGAATAGGTCGTTGATGAGTAGGCG	-0.261	-0.148	-0.62	-0.461	-0.374	-0.0666	-0.401	0.105	-0.122	-0.00783	0.16	0.141	0.237	-0.361	0.489	-0.22	-1.03	-0.24	-0.204
GCTTGTAGATCAAGGTTAAGAATGACTAAGCTAA	1.74	0.924	0.367	0.28	-0.624	0.546	-0.428	0.94	-0.617	0.932	0.438	0.397	0.413	0.0922	0.859	1.08	-0.00442	-0.161	
GGAACGAGGGCAACTTGATAGCAGAGTTTGATGG	4.45	3.29	0.236	0.0207	0.796	0.872	0.418	0.629	0.251	2.72	1.42	1.7	2.17	2.2	1.13	1.26	0.0506	1.35	0.718
CTACCAAGTTGAACAAGGTCGTTGATTACTATTC	0.743	0.688	0.967	0.704	1.45	2.65	4.18	1.96	1.44	1.29	1.75	0.927	0.929	2.12	1.15	2.77	1.57	3.58	5.18
CCTTACGGGTCACTGACAGGTTCTAGCATTTGGA	3.31	3.38	0.541	-0.487	1.98	2.71	-0.239	3.46	0.459	3.63	3.15	4.85	4.15	1.95	4.61	2.45	0.145	1.03	3.36
ATCTCTAGGTAAAGTTCAGTGCAAGATCGATAGA	2.92	2.81	0.415	1.22	2.51	2.32	1.67	1.49	1.38	2.78	2.68	2.49	2.87	1.39	1.4	1.5	0.256	2.47	1.87
AGTCAAAGTTCACTAGGTAACGAAAGATTCAGCT	2.71	5.36	0.953	1.35	2.81	3.8	2.41	2.8	1.47	4.54	3.45	4.86	5.55	3.95	3.92	1.85	0.1	3.69	
TCTCGCAGGACACGAAGGTCAGAGCTTTCCAGAG	1.49	0.67	-1.01	-1.42	0.787	1.44	-0.0691	1.81	-0.422	2.74	3.18	2.44	2.34	0.886	1.96	2.4	0.377	0.357	
